Pf growth 96h: P. falciparum growth inhibition at 96 hour, primary screen for plastid delayed-death inhibitors; P. falciparum luciferase reporter growth, 96 h; Potency, µM (doses to about 28.7 µM), actives largely listed as inhibitors; 6.9% of 320,000 active; AID 504834
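Delayed-death screen, second-generation endpoint: infected erythrocytes, 2% hematocrit, 0.05% parasitemia final; 96 hours at 37 C, 5% CO2; luciferase detection reagent; luminescence decrease equals reduced growth.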
Pf growth 48h: inhibits P. falciparum growth in the first generation, 48 h | P. falciparum luciferase growth in erythrocytes, 48 h | Potency, µM (series often up to 28.7 µM), hits mostly inhibitors | 5.9% of 310,000 active
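A one-generation exposure of luciferase-tagged malaria parasites in RPMI 1640/Albumax erythrocyte culture, 37 C and 5% CO2. Inhibition is inferred from decreased luminescence after adding detection reagent.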
HCMV inh: human cytomegalovirus inhibition. 4.5% of 410,000 active. activity change, negative = inhibition, % at 57.5 µM. AID 1259415. HFF cells, HCMV-luciferase reporter, 72 h; active compounds read low; in the data active = activity change below about -60%; inconclusive = no clear call, values can overlap the other calls; inactive = above about -39%
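Two compound doses tested in HFFs infected with HCMV-luciferase, MOI 1 PFU/cell, 72 h at 37C. Lysate luminescence read with OneGlo; data normalized against buffer-only and 10uM Salinomycin inhibitor controls.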
HCV inhibitor: HCV inhibition. Potency, µM (doses to about 41.8 µM), most hits filed as inhibitors. Huh7.5.1 HCVcc-Cre infection, luciferase reporter, 44 h. AID 651820. 3.4% of 340,000 active
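After 44 h co-culture of compound, cells and HCVcc-Cre (~0.5 moi), substrate is added for 15 min at room temperature and luciferase measured over 15 sec. Cells were seeded at 1,000/well and pre-cultured 4 h.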
Of the large screens only hits and unclear results are named; the others gave an inactive call. Compounds with a hit are over-represented: about 13% of the library has one in this group of screens. Unless noted, calls follow the shape of the dose curve; as a rule, active = well fitted inhibition curve with a large enough effect; inconclusive = small, poorly fitted or top-dose-only effect, or another doubt; inactive = no such curve, though single readings can be large or run the other way.

COc1ccc(C(=O)c2sc(Nc3ccccc3)c(C(=O)Nc3ccc(OC)c(OC)c3)c2N)cc1	Pf growth 96h inconclusive, Pf growth 48h 13µM
CCCCOc1ccc(C2C3CN(C(=O)OCC)CC=C3C(C#N)=C(N)C2(C#N)C#N)cc1OC (centres undefined)	Pf growth 48h 11.7µM (no result: Pf growth 96h)
COc1cccc(Nc2nccc3[nH]c(-c4cccc(C(C)C)c4)nc23)c1	none (no result: Pf growth 96h, Pf growth 48h, HCV inhibitor)
CC1=C(C(=O)Nc2ccc(C)cc2C)C(c2ccc(C(C)C)cc2)n2nc(C(F)(F)F)nc2N1 (centres undefined)	none (no result: Pf growth 96h, Pf growth 48h, HCV inhibitor)
COc1ccc(-n2cc(CNCCN3CCOC3=O)c(-c3ccccc3Cl)n2)cc1	Pf growth 96h inconclusive
Cc1cccc(C)c1NS(=O)(=O)c1ccc(NS(=O)(=O)c2ccc3c(c2)OCCO3)cc1	none (no result: Pf growth 96h, Pf growth 48h, HCV inhibitor)
COc1ccc(C(=O)Nc2ccccc2C(=O)Nc2ccncc2)cc1	Pf growth 48h 10µM, HCV inhibitor inconclusive
COc1ccccc1N1CCN(C(=O)c2cc3c(=O)n(C)c4ccccc4c3s2)CC1	none (no result: Pf growth 96h, Pf growth 48h, HCV inhibitor)
CCOc1ccc(OCC)c(NC(=O)CN2CCN(CC(=O)NC(C)C)CC2)c1	Pf growth 96h 13µM
CCCCOC(=O)CSc1nnc(-c2ccccc2)o1	none (no result: Pf growth 96h, Pf growth 48h, HCV inhibitor)
COc1ccc(-n2nc(C(=O)Nc3ccc(C)cn3)c3c4ccccc4n(C)c3c2=O)cc1	none (no result: Pf growth 96h, Pf growth 48h, HCV inhibitor)
CCN(CC)C(=O)CC(c1ccc(F)cc1)c1ccco1 (centres undefined)	Pf growth 48h inconclusive
CCc1c(C)nc2cc(-c3ccccc3)[nH]n2c1=O	Pf growth 96h inconclusive, Pf growth 48h inconclusive
COc1ccc(N2CCN(C(c3nnnn3C3CCCC3)C(C)C)CC2)cc1 (centres undefined)	HCV inhibitor inconclusive
COc1ccc(CNC(=O)Cc2coc3ccc(C)cc23)cc1	none (no result: Pf growth 96h, Pf growth 48h, HCV inhibitor)
CCOC(=O)c1c(C)[nH]c(C)c1S(=O)(=O)NCC(=O)Nc1cccc(C(F)(F)F)c1	none (no result: Pf growth 96h, Pf growth 48h, HCV inhibitor)
CC(C)Oc1cccc(C(=O)Nc2ccc3oc(-c4cccc(Cl)c4)nc3c2)c1	none (no result: Pf growth 96h, Pf growth 48h, HCV inhibitor)
O=C(Cn1nc2c(cc1=O)CCCC2)NCc1ccccc1Cl	none (no result: Pf growth 96h, Pf growth 48h, HCV inhibitor)
COc1cc(/C=N/N=C(\N)c2nonc2N)cc(OC)c1O	none
CCc1ccc(OC(=O)Cc2ccc(OC)c(S(=O)(=O)N3CCOCC3)c2)cc1	HCMV inh -98
CCCCCn1nc2ccccc2c1OC	none (no result: Pf growth 96h, Pf growth 48h, HCV inhibitor)
CCOc1ccc(-c2cc(C(=O)Nc3ccc(F)cc3)[nH]n2)c(C)c1	none (no result: Pf growth 96h, Pf growth 48h, HCV inhibitor)
O=C(Nc1ccc(Cl)cc1)Nc1nnc(SCc2ccc(Cl)cc2)s1	Pf growth 96h 5.2µM
O=C(CCc1nc(-c2cccs2)no1)NCc1ccc(F)cc1Cl	HCMV inh -63 (no result: Pf growth 96h, Pf growth 48h)
CCOc1ccc(NC(=O)CC2C(=O)NCCN2C(=O)Nc2ccccc2)cc1 (centres undefined)	Pf growth 96h 15µM
CS(=O)(=O)c1ccc2nc(NC(=O)Nc3cccc(Cl)c3)sc2c1	Pf growth 96h inconclusive, Pf growth 48h inconclusive, HCV inhibitor 11µM
COc1cc(S(=O)(=O)N2CCCCC2)ccc1NC(C)=O	none (no result: Pf growth 48h)
COc1ccccc1N1CCN(c2nc3ccc(C(=O)c4ccccc4)cc3n3c(C)nnc23)CC1	none (no result: Pf growth 96h, Pf growth 48h, HCV inhibitor)
COc1ccc(CN(C)C(=O)Cc2ccc(OC)c(S(=O)(=O)N3CCOCC3)c2)cc1OC	Pf growth 96h inconclusive
COc1ccc(-n2c(=O)[nH]cc(C(=O)Nc3ccccc3)c2=O)cc1	HCMV inh -64
COc1ccc(OC)c(N2C(N)=NC(N)=NC23CCCC3)c1	none
CCCc1[nH]nc2c1C(c1ccc(OCCN3CCOCC3)c(OCC)c1)C(C#N)=C(N)O2 (centres undefined)	none
CCOC(=O)N1CCN(C(=O)CSCC(=O)Nc2nc(-c3cccs3)cs2)CC1	HCV inhibitor 13µM
CC(=O)C1=C(C)NC(SCC(=O)c2ccc(Cl)cc2)=C(C#N)C1CC(C)C (centres undefined)	Pf growth 48h inconclusive, HCMV inh inconclusive (no result: Pf growth 96h)
CCc1ccccc1NC(=O)c1cnc(N2CCCCC2)c2ccccc12	none (no result: Pf growth 96h, Pf growth 48h, HCV inhibitor)
CCOC(=O)CN1C(=O)S/C(=C\c2ccc(-c3ccc(C(=O)O)c(Cl)c3)o2)C1=O	Pf growth 48h inconclusive
NC(=O)CC(NC(=O)Cc1cccc2ccccc12)c1ccc(NC2CCCCCCC2)c([N+](=O)[O-])c1 (centres undefined)	HCMV inh -62
CCC(=O)N1CCc2cc(Br)cc(S(=O)(=O)CCC(=O)NCCc3ccc(Cl)cc3)c21	none (no result: Pf growth 96h, Pf growth 48h, HCV inhibitor)
CCn1c(C)c(C)c2cc(C(=O)Nc3cccc(Cl)c3)ccc21	Pf growth 96h 15µM, Pf growth 48h inconclusive, HCV inhibitor 2µM
CCCOc1ccccc1C(=O)N1CCCCC1CCN1CCCCC1 (centres undefined)	HCMV inh -70 (no result: Pf growth 96h, Pf growth 48h, HCV inhibitor)
Cc1cccc(N2CCN(C(=O)CN3C(=O)COc4ccc(S(=O)(=O)N5CCCC5)cc43)CC2)c1C	none (no result: Pf growth 96h, Pf growth 48h, HCV inhibitor)
O=C(CCl)Nc1ccc(N=Nc2ccccc2)cc1	Pf growth 96h inconclusive, Pf growth 48h 4.7µM
CCN(c1ccccc1)S(=O)(=O)c1ccc(OC)c(NC(=O)c2ccccc2OC)c1	Pf growth 96h inconclusive, Pf growth 48h inconclusive, HCV inhibitor inconclusive
CCc1nnc(NS(=O)(=O)c2ccc(NC(=O)c3ccc(S(=O)(=O)N(CC)CC)cc3)cc2)s1	Pf growth 48h 13µM
O=C(NCCOc1ccc(F)cc1)c1ccccc1SCc1ccccc1	HCMV inh -62, HCV inhibitor inconclusive
COc1ccc(C(=O)N2CC3(CC(c4cccc(NC(=O)COc5ccc(Cl)cc5)c4)=NO3)C[C@@H]2C(N)=O)cc1 (some centres undefined)	Pf growth 96h 12µM, Pf growth 48h 10µM
COc1ccc(C(=O)N2CCc3cc(OC)c(OC)cc3C2COc2ccc3c(C)cc(=O)oc3c2)c(OC)c1 (centres undefined)	none (no result: Pf growth 96h, Pf growth 48h, HCV inhibitor)
COc1ccc(NC(=O)/C=C/c2cccc(C(F)(F)F)c2)cn1	Pf growth 96h inconclusive, Pf growth 48h inconclusive, HCV inhibitor 11µM
CCN(CC)CCNC(=O)c1c(C)oc2ncn(C)c(=O)c12	none (no result: Pf growth 96h, Pf growth 48h, HCV inhibitor)
COC(=O)C[C@H]1CC[C@H](NC(=O)Nc2ccccc2F)[C@@H](CO)O1	none (no result: Pf growth 96h, Pf growth 48h, HCV inhibitor)
O=S(=O)(Nc1ccc(O)c2ccccc12)c1ccc(Br)cc1	Pf growth 96h inconclusive, Pf growth 48h 4.7µM (no result: HCMV inh, HCV inhibitor)
Cc1cc(NCCN2CCOCC2)c2ccc3ccccc3c2n1	Pf growth 48h inconclusive, HCMV inh -69
O=C(CSCc1cccc(CSCC(=O)Nc2ccc3ccccc3c2)n1)Nc1ccc2ccccc2c1	HCMV inh -82, HCV inhibitor 10µM (no result: Pf growth 96h, Pf growth 48h)
O=C(Nc1cccc(S(=O)(=O)N2CCCC2)c1)c1cccc(S(=O)(=O)N2CCOCC2)c1	Pf growth 96h inconclusive, Pf growth 48h 12µM, HCV inhibitor inconclusive
CS(=O)(=O)c1ccc(C(=O)OC2CCOC2=O)cc1[N+](=O)[O-] (centres undefined)	Pf growth 96h inconclusive, Pf growth 48h 6.6µM, HCMV inh inconclusive, HCV inhibitor inconclusive
